Test [1] concerns XIP peptide (Xip251-270) binding. Description: small-molecule binders of XIP peptide, primary screen, biochemical, small-molecule microarray, fluorescence 635/667 nm, 0.1 µg/mL protein (AID 1182). Conditions: fluorescent protein binding, 635 nm, higher = more signal, called active from +8 up or from −8 down.
Another test has as its system XIP peptide (Xip251-270). The test can be described thus: small-molecule binders of XIP peptide, primary screen, biochemical, small-molecule microarray, fluorescence 635/667 nm, 0.5 µg/mL protein (AID 1183). The conditions noted are these: small-molecule microarray binding, fluorescence 635 nm; higher = more signal.
Test [2] can be described thus: Plasmodium falciparum growth inhibition, primary screen, strain 3D7, DAPI fluorescence, 100 nL (AID 1184).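 Note: parasites grown inside human red blood cells in medium with human serum.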 The conditions noted are these: P. falciparum 3D7 growth, 3 d, higher = more signal.
Test [3] addresses Homeobox protein Hox-A13 (Mus musculus) (UniProt Q62424). Description: inhibitors of HoxA13-DNA binding, primary screen, biochemical, fluorescence polarization, labeled oligonucleotide (AID 1185). Conditions: 15 min, higher = more signal, called active from +8 up or from −8 down. On the technique in general: In fluorescence polarisation assays a small probe gives low polarisation when free and higher when bound to something large.

Test [4] is described as follows: inhibitors of hydroxyurea-induced Chk1 phosphorylation, primary screen, imaging, HeLa, phospho-Chk1 antibody, percent positive cells (AID 1186). Conditions: hydroxyurea-induced phospho-Chk1 immunofluorescence imaging, higher = more signal.
Test [5] in a line: inhibitors of hydroxyurea-induced Chk1 phosphorylation, primary screen, imaging, HeLa, phospho-Chk1 nuclear intensity (AID 1187). The conditions noted are these: hydroxyurea-induced phospho-Chk1 immunofluorescence imaging, higher = more signal.

Activity calls are given as the source filed them. Unless noted, the rule behind the calls is not given here.

Homeobox protein Hox-A13 (Mus musculus), sequence (Q62424 whole entry, looked up): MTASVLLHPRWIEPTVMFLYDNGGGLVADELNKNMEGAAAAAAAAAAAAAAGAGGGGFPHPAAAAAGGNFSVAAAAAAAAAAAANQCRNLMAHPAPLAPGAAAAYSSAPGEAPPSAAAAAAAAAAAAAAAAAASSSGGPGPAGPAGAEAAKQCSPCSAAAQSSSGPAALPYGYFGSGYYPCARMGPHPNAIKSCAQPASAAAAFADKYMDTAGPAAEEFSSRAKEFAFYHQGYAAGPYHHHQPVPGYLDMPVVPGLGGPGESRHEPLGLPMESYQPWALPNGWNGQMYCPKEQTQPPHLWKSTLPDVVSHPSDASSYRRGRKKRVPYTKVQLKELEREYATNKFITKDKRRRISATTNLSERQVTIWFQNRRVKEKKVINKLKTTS

For the compound `O=C(N1CCCCC1)[C@]1(CCS(=O)(=O)c2ccccc2)N=C(c2ccc(OCCCO)cc2)O[C@@H]1c1ccccc1`, the values for the composite z-score (in test [1]; in the test on XIP peptide (Xip251-270)) were 1.29 (inactive) and 0.75, respectively. Moreover, the z-score is -2.79 in test [2], -5.68 (inactive) in test [3], -0.599 (inactive) in test [4] and -1 (inactive) in test [5].
On to `C=C(COC)C(=O)CC[C@@H](OC(=O)c1ccccc1-c1ccccc1C(=O)O)c1ccc(CO)o1`, for which the values for the composite z-score (in test [1]; in the test on XIP peptide (Xip251-270)) were -0.5 (inactive) and 0.633, respectively. In addition, the z-score in test [2] was 1.47; in test [3], -4.32 (inactive); in test [4], 1.37 (inactive); in test [5] it was 0.477 (inactive).
On to `O=C1OCCC/C=C\[C@H]2OC34C=CCN(CCN5CCOCC5)C(=O)[C@H]3N(CCO)C(=O)[C@@H]4C12` (stereo partly specified), for which the composite z-score in test [1] is 0.489 (inactive); in the test with XIP peptide (Xip251-270) it was -0.979. In addition, the z-score in test [2] was -1.22; in test [3], -5.83 (inactive); in test [4], -0.225 (inactive); in test [5] it was 0.264 (inactive).
On to `O=C1OCC=C[C@H]2OC34C=CCN(c5ccc6ccccc6c5)C(=O)[C@H]3N(CCO)C(=O)[C@@H]4[C@@H]12` (stereo partly specified), for which the composite z-score is 0.594 (inactive) in test [1] and 0.605 with XIP peptide (Xip251-270). Further, the z-score is 0.666 in test [2], -5.78 (inactive) in test [3], 0.0775 (inactive) in test [4] and 0.219 (inactive) in test [5].
For the compound `C=CCCN(CC#C[C@H]1Oc2ccccc2S(=O)(=O)N2CCC[C@@H]12)S(=O)(=O)c1ccc(C)cc1`, the values for the composite z-score (in test [1]; in the test on XIP peptide (Xip251-270)) were -0.183 (inactive) and -0.0455, respectively. The z-score in test [2] is -1.53; in test [3] it was -2.47 (inactive); in test [4] it was 0.508 (inactive); in test [5] it was 0.431 (inactive).
`C=C[C@H](OC)[C@@H](OC(=O)Nc1ccc(SC)cc1)c1ccc(OCCO)cc1`: the figures for the composite z-score (in test [1]; in the test with XIP peptide (Xip251-270)) were 0.591 (inactive) and -0.0661, respectively. The z-score in test [2] is 0.194; in test [3], -5.62 (inactive); in test [4], 0.259 (inactive); in test [5] it was 0.654 (inactive).
For the compound `Cc1ccccc1/C=C/C=O`, the results for the composite z-score (in test [1]; in the test on XIP peptide (Xip251-270)) were 0.958 (inactive) and 0.532, respectively. The z-score in test [2] is -0.198; in test [3], -0.848 (inactive); in test [4], 0.133 (inactive); in test [5], 0.0525 (inactive).
As for `[N-]=[N+]=NCc1ccccc1[C@H]1OC(c2ccc(OCCCO)cc2)=N[C@@]1(Cc1ccccc1)C(=O)O`, the composite z-score is 0.419 (inactive) in test [1] and 0.652 with XIP peptide (Xip251-270). Further, the z-score was 0.45 in test [2], -5.05 (inactive) in test [3], -0.594 (inactive) in test [4] and -1.1 (inactive) in test [5].
For `CC1CC/C=C\[C@H]2OC34C=CCN(CCN5CCOCC5)C(=O)[C@H]3N(CCCCCO)C(=O)[C@@H]4C2C(=O)O1` (stereo partly specified), the composite z-score in test [1] was -0.173 (inactive); in the test on XIP peptide (Xip251-270), -1.32. Further, the z-score in test [2] was -0.143; in test [3] it was -5.32 (inactive); in test [4], -0.0913 (inactive); in test [5], -0.364 (inactive).
Turning to `O=C1[C@H]2C=C(Br)[C@H](C[C@@H]2OCCOCCO)[C@@]12CO2`, the composite z-score in test [1] was -0.0844 (inactive); in the test on XIP peptide (Xip251-270), 0.798. Further, the z-score in test [2] is -0.334; in test [3], -0.559 (inactive); in test [4] it was -0.051 (inactive); in test [5], -0.0596 (inactive).
Turning to `C=CCNC(=O)[C@H]1[C@@H]2C(=O)O[C@@H](c3ccccc3)[C@@H](c3ccccc3)N2[C@@H](c2ccc(O)cc2)[C@]12C(=O)Nc1ccc(C#Cc3ccc(OC)cc3)cc12`, the figures for the composite z-score (in test [1]; in the test on XIP peptide (Xip251-270)) were 0.292 (inactive) and 0.779, respectively. Moreover, the z-score in test [2] is -0.785; in test [3] it was -1.91 (inactive); in test [4], 0.0407 (inactive); in test [5], 0.277 (inactive).
In the case of `C=CCC(OC(C)=O)[C@@H]1[C@@H](N(Cc2cc3ccccc3o2)C(=O)c2cccc3ccccc23)c2cc(OCCCO)ccc2N1C(=O)Cc1ccc(OC)cc1` (stereo partly specified), the composite z-score in test [1] is 0.1 (inactive); in the test on XIP peptide (Xip251-270) it was -0.208. Moreover, the z-score in test [2] is -2.37; in test [3], -3.31 (inactive); in test [4] it was 0.821 (inactive); in test [5], 0.775 (inactive).
Consider `C=C[C@@H](C)[C@@H](OC(=O)Nc1ccc(OC)cc1)c1ccc(O)c2ccccc12`, for which the composite z-score in test [1] was 1.36 (inactive); with XIP peptide (Xip251-270) it was -0.0477. Further, the z-score in test [2] is -1.65; in test [3], -3.38 (inactive); in test [4] it was 0.453 (inactive); in test [5], 0.196 (inactive).
Take `CCCCCN1CC=CC23O[C@@H]4C=CCCOC(=O)C4[C@H]2C(=O)N(CCCO)[C@@H]3C1=O` (stereo partly specified): the figures for the composite z-score (in test [1]; with XIP peptide (Xip251-270)) were 0.0154 (inactive) and 0.466, respectively. Moreover, the z-score was -1.54 in test [2], -3.33 (inactive) in test [3], -0.299 (inactive) in test [4] and -0.688 (inactive) in test [5].
Turning to `Oc1ccc2cc[n+](Cc3cccc(OC(F)(F)F)c3)cc2c1`, the values for the composite z-score (in test [1]; with XIP peptide (Xip251-270)) were 0.143 (inactive) and 0.558, respectively. Besides, the z-score in test [2] was 0.233; in test [3], -3.08 (inactive); in test [4], -0.208 (inactive); in test [5] it was -0.16 (inactive).
With `COC(=O)c1nc2oc1CC[C@@H](CO)NC(=O)N(C)Cc1cn(nn1)C[C@H](Cc1ccccc1)NC2=O`, the composite z-score was 0.827 (inactive) in test [1] and 0.969 in the test on XIP peptide (Xip251-270). The z-score was 1.24 in test [2], -1.31 (inactive) in test [3], -0.0288 (inactive) in test [4] and -0.455 (inactive) in test [5].

The values are drawn from PubChem BioAssay.
